Data published in PubChem BioAssay (NCI).
Where “and” joins values, the source holds several entries; their conditions need not be identical. Equal entries are not always repeated. This is part of a sample that, as a whole, favours compounds with a hit. Of some 83,000 tested, about 20% had one in any assay.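 A percent growth of 40 corresponds to 60% growth inhibition; 0 means no net growth; -100 means all cells died. Active threshold: below 10.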 A number with no mark means an inactive call. Calls of active or inactive are those of the source.

Assays:
Experiment in all cases: NCI-60 one-dose screen, 48 h (100 = growth as untreated, 0 = no growth, -100 = all killed)
Conditions in all cases: 10 µM unless noted
[1] = system: NCI-H23 lung
[2] = system: NCI-H226 lung
[3] = system: NCI-H322M lung
[4] = system: HOP-62 NSCLC
[5] = system: NCI-H460 lung
[6] = system: HOP-92 NSCLC
[7] = system: NCI-H522 lung
[8] = system: A549/ATCC NSCLC
[9] = system: 786-0 renal
[10] = system: COLO 205 colon
[11] = system: DU-145 prostate
[12] = system: K-562 leukemia
[13] = system: MALME-3M melanoma
[14] = system: MDA-MB-231 breast
[15] = system: RXF 393 renal
[16] = system: SF-268 CNS
[17] = system: SF-295 CNS
[18] = system: SF-539 CNS
[19] = system: UACC-257 melanoma
[20] = system: M14 melanoma

Structure (SMILES) | growth [1] | growth [2] | growth [3] | growth [4] | growth [5] | growth [6] | growth [7] | growth [8] | growth [9] | growth [10] | growth [11] | growth [12] | growth [13] | growth [14] | growth [15] | growth [16] | growth [17] | growth [18] | growth [19] | growth [20]
Oc1c(Cl)cc(Cl)c2cccnc12 | 64.6% and 49.1% | 81% and 71.6% | 63.2% and 72.1% | 49.7% and 71.2% | 24.7% and 27.4% | 49.7% | 65.2% and 71.8% | 30.6% | 69.1% and 74% | 99.9% and 85.2% | 85.5% and 71.2% | 24.4% and 29% | 74.1% and 91.3% | 95.1% and 48.3% | 67.1% | 66.4% and 54% | 30.3% and 12.3% | 68.7% and 34.3% | 82.4% | 63.7% and 53%
c1ccc2c(c1)Nc1cc3ccccc3cc1N2 | 30.3% | 80.5% | 48.5% | 41.4% | 51.7% | 85% | -14.7% (active) | 41.5% | 66.6% | -43.7% (active) | 60.9% | 20.9% | 28.4% | 33.1% | 63.3% | 66.2% | 46.2% | 39.1% | 37.4% | 23.9%
O=C(/C=C/c1cccc(Cl)c1)c1ccccc1 | 95.5% and 97.5% | 94.2% and 74.4% | 90.7% and 81.9% | 112% and 89.9% | 101% and 95.9% | 88.1% | 82.3% and 48.4% | 83.6% and 86.7% | 88.3% and 77.5% | 115% and 105% | 101% and 87.6% | 28.7% and 46.5% | 104% | 105% and 89.2% | 85.4% | 99.9% and 98.4% | 93.9% and 95.8% | 105% and 97.9% | 100% and 94.4% | 86.8% and 83%
Cc1ccnc2c1ccc1c(C)ccnc12 | 21.7% | 17.4% | 19% | 6.08% (active) | 5.29% (active) | 44.7% | – | 8.87% (active) | 6.29% (active) | 4.27% (active) | 27.4% | 12% | 19.1% | 31.9% | 26.2% | 22.8% | 18.3% | -3.71% (active) | 2.29% (active) | -11.5% (active)
O=C1C2=C(Nc3cc([N+](=O)[O-])ccc3N2)OC1c1c2ccccc2cc2ccccc12 (centres undefined) | 51.7% | 82.9% | 71.8% | 88% | 46% | 44.1% | 24% | 71.1% | 48.3% | 118% | 74.6% | 21.6% | 97.9% | 65.8% | 65.1% | 33.2% | 57.5% | 58.8% | 74.4% | 70.1%
CCN(CC)CCOc1ccc(-c2nc3cc(Cl)ccc3s2)cc1 | -53.6% (active) | 65.2% | 28.3% | -66.6% (active) | -64.6% (active) | 19.3% | -39.5% (active) | -1.04% (active) | 29.5% | -73.9% (active) | 12% | -99.1% (active) | 28.7% | -44.8% (active) | 29.8% | 16.5% | -71.5% (active) | -15.5% (active) | -36.2% (active) | -75.4% (active)
O=C(O)c1ccc2c3c(ncnc13)-c1ccccc1C2=O | -76.7% (active) | 52.4% | 23.7% | 12.3% | 11.5% | 81% | 77.7% | -6.25% (active) | 84.5% | 54.7% | -100% (active) | 74.5% | -68.6% (active) | 89.6% | 73.5% | 90% | 62.3% | 63.1% | 37.8% | -59% (active)
N#CSCc1ccc(Cl)c(CSC#N)c1 | 40.4% | 74.2% | 98.7% | 74% | 16.3% | -4.43% (active) | 13.7% | 35.5% | 32.1% | -7.52% (active) | 16.4% | 15.2% | 63.7% | 45.4% | 5.61% (active) | 36.4% | 70.7% | 15.2% | 83.1% | 9.39% (active)
Cc1c2ccccc2c(C)c2c1ccc1ccccc12 | 81.6% | 100% | 90.8% | 95.1% | 87.6% | 88.6% | 79.5% | 78.4% | 91.5% | 94.6% | 97.5% | 85.1% | 88.8% | 89.8% | 96.3% | 98.5% | 96.9% | 92.3% | 94.7% | 86.8%
O=C1OCc2cccc3cccc1c23 | 101% | 91.4% | 119% | 113% | 104% | 80.8% | 108% | 78.9% | 110% | 115% | 107% | 103% | 107% | 111% | 102% | 103% | 102% | 98.4% | 94.3% | 103%
COC(=O)c1nc(=S)[nH]c(C(=O)OC)c1C(=O)c1ccc2ccccc2c1 | 97.9% | 86.9% | 97.7% | 106% | 111% | 101% | 102% | 120% | 114% | 96.8% | 110% | 102% | 94.5% | 90.4% | 99.6% | 102% | 98.6% | 92.5% | 112% | 112%
N#Cc1ccc([N+](=O)[O-])o1 | 112% | 94.1% | 106% | 96.7% | 107% | 93.1% | 77.1% | 75.7% | 102% | 104% | 111% | 105% | 118% | 105% | 113% | 103% | 99.6% | 101% | 79.7% | 97.9%
O=C1c2ccccc2C(=O)N1c1ccccc1 | 106% | 101% | 99.1% | 96.9% | 104% | 104% | 90.9% | 90.7% | 105% | 106% | 109% | 106% | 105% | 89.7% | 112% | 108% | 94.9% | 103% | 101% | 106%
